# From ChEMBL document CHEMBL3988442, “University of Dundee, Small-Polar-MMV Screening Library” (2021)
# In all, about 66,000 compounds went through this assay and about 960 (1.5%) showed an effect of 50% or more. What follows is part of a selection rich in strong results, with near analogues and random picks from the rest.
# Test system: Trypanosoma brucei
# Assay: Trypanosoma brucei 72 hour study
# Type: functional, organism-based
# Set-up: scale not given: in the data most compounds retested in dose-response had high values
structure (smiles),measurement,setting,value
COc1cccc(CNC(CN2CCN(C)CC2)c2ccccc2)c1 (centres undefined),Percent Effect,"30 µM, 30.03 µM",-23.58%
Cc1ccc(CNC(CN2CCN(C)CC2)c2ccccc2)cc1C (centres undefined),Percent Effect,"30 µM, 30.03 µM",57.4%
Cc1cccc(CNC(CN2CCN(C)CC2)c2ccccc2)c1 (centres undefined),Percent Effect,"30 µM, 30.03 µM",38.01%
CN1CCN(CC(NCc2ccc(F)c(F)c2)c2ccccc2)CC1 (centres undefined),Percent Effect,"30 µM, 30.03 µM",-11.08%
CN1CCN(CC(NCc2cccc(O)c2)c2ccccc2)CC1 (centres undefined),Percent Effect,"30 µM, 30.03 µM",100.4%
Cc1ccc(CNC(CN2CCN(C)CC2)c2ccccc2)cc1 (centres undefined),Percent Effect,"30 µM, 30.03 µM",0.9317%
Cc1noc(C)c1CNCC1Cn2nncc2CO1.O=C(O)C(F)(F)F (centres undefined),Percent Effect,"30.3 µM, […]",-105.3%
COCC1CN(C(=O)CS(C)(=O)=O)Cc2ncn(CC3CC3)c21 (centres undefined),Percent Effect,"30.3 µM, […]",-30.37%
C1CCN(CCO[C@@H]2CC[C@H]3[C@H]2OCCN3CC2CCOCC2)C1.O=C(O)C(F)(F)F.O=C(O)C(F)(F)F,Percent Effect,"30 µM, 30.03 µM",-27.36%
Cc1ncsc1-c1nnc(C2CCN(Cc3ccccc3F)CC2)o1,Percent Effect,"30.3 µM, […]",-22.5%
CNCc1ccc([C@@H]2CN(C(C)=O)C[C@H]2C(=O)N(C)C)cc1.Cl,Percent Effect,"30.3 µM, […]",-5.387%
CN(C)CCN1CCC2(CCN(C(=O)c3ccncc3)CC2)C1=O.O=C(O)C(F)(F)F.O=C(O)C(F)(F)F,Percent Effect,"30.3 µM, […]",-21.17%
CN1CCOCC12CCN(Cc1ccoc1)CC2.O=C(O)C(F)(F)F.O=C(O)C(F)(F)F,Percent Effect,"30.3 µM, […]",-44.43%
Cn1cc(-c2c(C#N)c(N)nc3c2CCc2[nH]ccc2-3)cn1,Percent Effect,"30.3 µM, […]",27.56%
Cc1n[nH]c(C)c1-c1c(C#N)c(N)nc2c1CCc1[nH]ccc1-2,Percent Effect,"30.3 µM, […]",52.57%
COc1ncc(-c2c(C#N)c(N)nc3c2CCc2[nH]ccc2-3)cn1,Percent Effect,"30.3 µM, […]",-6.46%
CC(C)CN1C[C@H]2C[C@H](C(=O)N3CCCC3)[C@@H](C1)O2.O=C(O)C(F)(F)F,Percent Effect,"30.3 µM, […]",-50.57%
CN(C)CCN1CCN(C)c2nc(-c3ccccc3)ncc2C1=O,Percent Effect,"30.3 µM, […]",17.36%
COc1cccc(-c2ncc3c(n2)N(C)CCN(CCN(C)C)C3=O)c1,Percent Effect,"30.3 µM, […]",19.59%
CCc1ccc(-c2ncc3c(n2)N(C)CCN(CCN(C)C)C3=O)cc1,Percent Effect,"30.3 µM, […]",100.5%
Cl.O=C(O)[C@@H]1CCCN1c1nccc(Nc2ccccc2)n1,Percent Effect,"30.3 µM, […]",-31.15%
same,Percent Effect,"10 mM, 10 mM as filed; unlikely as a test dose",-16.56%
Cc1cc(F)ccc1-n1cc(O)c(C(=O)NCC2(O)CCC2)n1,Percent Effect,"30 µM, 30.03 µM",-18.18%
CCN(CC1CCOC1)C(=O)Cn1nnn(-c2cccs2)c1=O (centres undefined),Percent Effect,"30 µM, 30.03 µM",-61.65%
O=C(Cn1nnn(-c2cccs2)c1=O)N(CC1CCOC1)C1CC1 (centres undefined),Percent Effect,"30 µM, 30.03 µM",-28.27%
O=C(Cn1nnn(-c2cccs2)c1=O)NCC1CCOC1 (centres undefined),Percent Effect,"30 µM, 30.03 µM",53.07%
c1ccc(-c2nc(CNCCn3cccn3)cs2)cc1,Percent Effect,"30 µM, 30.03 µM",-63.26%
c1ccc(OCc2nc(CNCCn3cccn3)cs2)cc1,Percent Effect,"30.3 µM, […]",-9.773%
CC(Cn1cccn1)NCc1csc(COc2ccccc2)n1 (centres undefined),Percent Effect,"30.3 µM, […]",63.51%
Cc1cnn(CCNCc2csc(COc3ccccc3)n2)c1,Percent Effect,"30.3 µM, […]",54.15%
CC(Cn1cccn1)NCc1csc(Cc2ccccc2)n1 (centres undefined),Percent Effect,"30.3 µM, […]",32.28%
Clc1ccc(Cc2nc(CNCCn3cccn3)cs2)cc1,Percent Effect,"30.3 µM, […]",19.22%
Cc1cnn(CCCNCc2csc(COc3ccccc3)n2)c1,Percent Effect,"30.3 µM, […]",10.81%
c1ccc(Cc2nc(CNCCn3cccn3)cs2)cc1,Percent Effect,"30.3 µM, […]",100.2%
CC(Cn1cccn1)NCc1csc(COc2ccc(F)cc2)n1 (centres undefined),Percent Effect,"30.3 µM, […]",4.13%
CCS(=O)(=O)N1C[C@H]2C[C@H](C(=O)N(C)C)[C@@H](C1)O2,Percent Effect,"30 µM, 30.03 µM",9.915%
O=C(NCC(=O)N1CCN(c2ccccc2)CC1)c1sccc1C1CC1,Percent Effect,"30 µM, 30.03 µM",8.848%
CCC(=O)N1CCN(CCn2cccn2)c2ncccc2C1.O=C(O)C(F)(F)F,Percent Effect,"30.3 µM, […]",-68.7%
N#Cc1ccc(C(=O)N2CC[C@H]3[C@H]2CCN3CC2CC2)cc1.O=C(O)C(F)(F)F,Percent Effect,"30.3 µM, […]",-8.518%
Cc1ccccc1-c1cncc(C2CCN(S(=O)(=O)N(C)C)CC2)n1,Percent Effect,"30.3 µM, […]",23.75%
CCC(=O)N1CCCN(Cc2cc(F)cc(Br)c2)CC1,Percent Effect,"30 µM, 30.03 µM",-27.39%
CN1C[C@H]2CC[C@@H]1CN(C(=O)COCc1nc3cc(F)ccc3[nH]1)C2,Percent Effect,"30 µM, 30.03 µM",-9.559%
CC(C)(C)n1ncc2c1CCCC2NCc1ccsc1 (centres undefined),Percent Effect,"30 µM, 30.03 µM",-15.69%
O=C(NCc1cnc2n1CCN(Cc1nccs1)CC2)C1CCC1.O=C(O)C(F)(F)F,Percent Effect,"30.3 µM, […]",-21.25%
COCC(=O)N1CCC2(CC1)CN(CC1CC1)c1ccc(F)cc12,Percent Effect,"30.3 µM, […]",19.77%
CCS(=O)(=O)CCNC1CCN(c2nc3ccc(Cl)cc3s2)CC1,Percent Effect,"30.3 µM, […]",67.3%
Clc1ccc2nc(N3CCC(NCCCC4CCOC4)CC3)sc2c1 (centres undefined),Percent Effect,"30.3 µM, […]",69.37%
Cc1csc2c(N3CCC(NCCCC4CCOC4)CC3)ncnc12 (centres undefined),Percent Effect,"30 µM, 30.03 µM",-28.35%
CCCc1cc(NCCCC2CCOC2)n2nccc2n1 (centres undefined),Percent Effect,"30.3 µM, […]",14.64%
CCc1nccn1CCNC1CCN(c2nc3ccc(Cl)cc3s2)CC1,Percent Effect,"30.3 µM, […]",100.4%
Cc1n[nH]c(SCCNC2CCN(c3nc4ccccc4s3)CC2)n1,Percent Effect,"30 µM, 30.03 µM",-5.585%
Cc1csc2c(N3CCC(NCCc4ccnn4C)CC3)ncnc12,Percent Effect,"30 µM, 30.03 µM",-26.9%
Cn1ccnc1SCCNC1CCN(c2nc3ccccc3s2)CC1,Percent Effect,"30 µM, 30.03 µM",-14.43%
CCCc1cc(CNC2CCN(c3nc4ccccc4s3)CC2)on1,Percent Effect,"30 µM, 30.03 µM",-8.839%
Cc1nc(NC(=O)c2c(-n3cnnn3)sc(C)c2C)sc1C,Percent Effect,"30 µM, 30.03 µM",-45.39%
O=C(O)C(F)(F)F.O=C(O)C(F)(F)F.c1cncc(OCc2noc3c2CN(Cc2ccco2)CC3)c1,Percent Effect,"30 µM, 30.03 µM",-42.06%
Cc1noc(C)c1CN1CCn2cc(CN3CCCCC3)nc2C1.O=C(O)C(F)(F)F,Percent Effect,"30.3 µM, […]",-9.044%
CCN1CCN(C(=O)c2cc(-c3cccn3C)n[nH]2)[C@H]2CS(=O)(=O)C[C@H]21,Percent Effect,"30 µM, 30.03 µM",-16.48%
CC(C)N1CC[C@H]2[C@H](C[C@@H](Cn3cncn3)N2c2nccs2)C1.O=C(O)C(F)(F)F.O=C(O)C(F)(F)F,Percent Effect,"30.3 µM, […]",-43.04%
COc1cccc(CN(Cc2ncc[nH]2)Cc2ccco2)c1.O=C(O)CC(O)(CC(=O)O)C(=O)O,Percent Effect,"30.3 µM, […]",-10.96%
Cc1ccc([C@]2(O)CC[C@H]3CN(Cc4ccc(Cl)cc4Cl)C[C@H]32)nc1,Percent Effect,"30.3 µM, […]",-1.046%
CSc1ccc(CN2C[C@@H]3CC[C@@](O)(c4ccc(C)cn4)[C@@H]3C2)cc1,Percent Effect,"30.3 µM, […]",79.51%
Cc1ccc([C@]2(O)CC[C@H]3CN(Cc4cc(C)c(O)c(C)c4)C[C@H]32)nc1.O=C(O)CC(O)(CC(=O)O)C(=O)O,Percent Effect,"30.3 µM, […]",27.71%
CN1CC2(CCCN(Cc3nnc(-c4ccccc4)o3)CC2)OC1=O (centres undefined),Percent Effect,"30 µM, 30.03 µM",-20.69%
CCNC(=O)c1nnn(Cc2ccccc2)c1OC,Percent Effect,"30 µM, 30.03 µM",40.11%
CCN(CC)C(=O)c1nnn(Cc2ccccc2)c1OC,Percent Effect,"30 µM, 30.03 µM",61.55%
COCCNC(=O)c1nnn(Cc2ccccc2)c1OC,Percent Effect,"30.3 µM, […]",3.67%
CCc1nnc(SC2CCCN(c3cccc(F)c3)C2=O)n1C (centres undefined),Percent Effect,"30 µM, 30.03 µM",-37.32%
CCOCC1CN(CCN(C)C)Cc2cnn(CC3CCCC3)c21.O=C(O)C(F)(F)F.O=C(O)C(F)(F)F (centres undefined),Percent Effect,"30 µM, 30.03 µM",-10.76%
Cc1ccc(C(=O)N2CC[C@@H](N(C)C)[C@@H]2Cc2cnn(C)c2)cn1.O=C(O)C(F)(F)F.O=C(O)C(F)(F)F,Percent Effect,"30.3 µM, […]",-478.3%
OCC1(CCOc2ccccc2)CCCN(c2ccc(Cl)cn2)C1 (centres undefined),Percent Effect,"30 µM, 30.03 µM",-34.7%
CC(=O)c1ccc(N2CCCC(CO)(CCc3ccccc3)C2)nc1 (centres undefined),Percent Effect,"30 µM, 30.03 µM",50.39%
Nc1nccc(N2CCCC(CO)(CCOc3ccccc3)C2)n1 (centres undefined),Percent Effect,"30 µM, 30.03 µM",82.96%
CC(=O)c1ccc(N2CCCC(CO)(CCOc3ccccc3)C2)nc1 (centres undefined),Percent Effect,"30 µM, 30.03 µM",71.93%
N#Cc1ccc(N2CCCC(CO)(CCOc3ccccc3)C2)nc1 (centres undefined),Percent Effect,"30 µM, 30.03 µM",-38.44%
CC(=O)c1ccc(N2CCCC(CO)(Cc3ccccc3C)C2)nc1 (centres undefined),Percent Effect,"30 µM, 30.03 µM",-6.304%
CC(=O)c1ccc(N2CCC(CO)(CCOc3ccccc3)CC2)nc1,Percent Effect,"30 µM, 30.03 µM",16.6%
CC(=O)c1ccc(N2CCCC(CO)(Cc3ccccc3F)C2)nc1 (centres undefined),Percent Effect,"30 µM, 30.03 µM",-24.14%
N#Cc1cccc(N2CCCC(CO)(CCOc3ccccc3)C2)n1 (centres undefined),Percent Effect,"30 µM, 30.03 µM",-42.71%
O=C(O)C(F)(F)F.O=C1CCCN1Cc1ncn2c1CN(C(=O)N1CCCC1)CCC2,Percent Effect,"30.3 µM, […]",-52.13%
Cc1occc1C(=O)N1CCC2(CCCN(c3ncc(F)cn3)C2)C1.O=C(O)C(F)(F)F (centres undefined),Percent Effect,"30.3 µM, […]",-25.24%
O=C(NCCCNc1ccc(C(F)(F)F)cn1)c1ccc2c(c1)OCO2,Percent Effect,10 µM,-42.23%
Cc1ccc(Cl)c(CN2CCC(c3nccn3C(C)C)CC2)c1F,Percent Effect,"30 µM, 30.03 µM",104.1%
CCCN1CCC(NC(=O)Nc2ccc(OC)c(OC)c2)CC1,Percent Effect,"30.3 µM, […]",-0.7678%
O=C(c1cc(-c2ccn(CC3CC3)n2)n2ccccc12)N1CCOCC1,Percent Effect,"30.3 µM, […]",100.3%
CCC(CN1CCCC1)n1cncc1-c1cnn(-c2ccccc2)c1.Cl (centres undefined),Percent Effect,"30.3 µM, […]",-6.567%
Cc1cc(O)ccc1-c1cc(-c2cnn(C)c2C2CC2)c(C#N)c(N)n1,Percent Effect,"30.3 µM, […]",53.81%
CSc1ccc(C(CN)N2CCc3sccc3C2)cc1 (centres undefined),Percent Effect,"30 µM, 30.03 µM",-3.703%
c1ncc2c(n1)CN(c1ncnc3[nH]ccc13)CC2,Percent Effect,"30 µM, 30.03 µM",-32.45%
Cc1ncc2c(n1)CN(c1ncnc3[nH]ccc13)CC2,Percent Effect,"30 µM, 30.03 µM",-13.69%
O=C(c1cc[nH]n1)N1CCCC(c2cc(C(F)(F)F)[nH]n2)C1 (centres undefined),Percent Effect,"30.3 µM, […]",17.05%
O=C(COC1CCCC1)N1C[C@@H]2COC[C@]2(COc2cccnc2)C1.O=C(O)C(F)(F)F,Percent Effect,"30.3 µM, […]",-69.72%
Cn1ccnc1C(=O)N1CCC2(CCN2c2ncccn2)C1.O=C(O)C(F)(F)F (centres undefined),Percent Effect,"30.3 µM, […]",-37.97%
Cc1ccc2c(n1)N(Cc1cccnc1)CCN(C1CCOCC1)C2.O=C(O)C(F)(F)F.O=C(O)C(F)(F)F.O=C(O)C(F)(F)F,Percent Effect,"30 µM, 30.03 µM",-18.41%
